KB-3-1 tox = kills parental KB-3-1 adenocarcinoma cells; KB-3-1 viability, CellTiter-Glo ATP luminescence, 72 h; Potency, µM (titrated, usually from 46.1 µM), most hits filed as cytotoxic; 400,000 tested, 1.4% active; AID 1347075; note: % is set by controls: 0 for no effect and ±100 for the full control effect; nearly all actives have a fitted effect of over 60% in size
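Using CellTiter-Glo luminescence, growth of non-resistant KB-3-1 adenocarcinoma cells is assessed 72 h after pin-tool compound addition at 37 °C. Normalized responses across the concentration series yield fitted curves.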
MCF10A rerep = inducers of DNA re-replication in MCF 10A breast cells | MCF 10A DNA re-replication, Hoechst nuclear intensity, 48 h | Potency, µM (series often up to 46.1 µM), without a hit: at the top dose activity, positive = re-replication, actives largely listed as activators | 350,000 tested, 2.9% active | AID 624296; note: % of control where 0% means no effect; nearly all actives have a fitted effect of over 50% in size
HT1080-NT tox = kills 2HG-producing HT-1080-NT fibrosarcoma cells; HT-1080-NT fibrosarcoma viability, CellTiter-Glo ATP luminescence, 48 h; Potency, µM (top dose mostly 46.1 µM), for the others: top-dose activity, negative = less viability, actives largely listed as cytotoxic; 360,000 tested, 1.6% active; AID 686970;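 note: NT is the 2HG producing partner of a matched IDH1 knockdown line; 0% = DMSO-treated cells and -100% = media-only wells without cells; nearly all actives have a fitted effect of over 55% in size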
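Fibrosarcoma NT cells, 750 per well in 5% FBS RPMI, were exposed to compound for 48 hours. Viability: CellTiter-Glo luminescence.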
HT1080 IDH1KD tx = kills HT-1080 cells with IDH1 knockdown; AID 686971; 360,000 tested, 2% active; HT-1080 IDH1 knockdown viability, ATP luminescence, 48 h; Potency, µM (titrated, usually from 46.1 µM), for the others: at the top dose activity, negative = toxicity, actives largely listed as cytotoxic;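 note: 0% = DMSO wells and -100% = cell-free medium wells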
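After a 2 h attachment period, IDH1KD HT-1080 cells took pin-transferred compound for 48 h at 37 °C; ATP-based luminescence after 10 min room-temperature reagent incubation reported viability.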
SW480 rerep = induces DNA re-replication in SW480 colon adenocarcinoma cells. 340,000 tested, 1.8% active. SW480 DNA re-replication, Hoechst DNA content imaging, 48 h. Potency, µM (highest dose often 46.1 µM), without a hit: top-dose re-replication activation, hits mostly activators; note: % of control where 0% means no effect; nearly all actives have a fitted effect of over 55% in size
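Quantitative HTS format with DMSO vehicle controls; 48 hr drug incubation at 37 C, then 40 min Hoechst staining and scanning imager measurement at 405 nm excitation.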
KB-V1 MDR tox = kills drug-selected multidrug resistant KB-V1 cells; KB-V1 MDR cells viability, CellTiter-Glo, 72 h; Potency, µM (top dose mostly 46.1 µM), hits mostly cytotoxic; 400,000 tested, 3.4% active; note: % is set by controls: 0 for no effect and ±100 for the full control effect; nearly all actives have a fitted effect of over 60% in size
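Cells of the MDR subline KB-V1 are plated, dosed with compound at multiple concentrations, and incubated 72 h at 37 degrees C; CellTiter-Glo is then added and luminescence read after 10 min.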
Starred values were filed as active, the others as inactive; [ ] = remark or other dose. An excerpt weighted towards active compounds, which were near 8% of everything screened. Calls come from the whole dose curve; as a rule, active = well fitted curve in the direction sought with a large enough effect; inconclusive = small, poorly fitted or top-dose-only effect, or another doubt; inactive = no such curve, though single readings can be large; an effect the other way counts as inactive or inconclusive. Potency is the fitted concentration of half-maximal effect.

What do the screens show for `CN=c1c([N+](=O)[O-])nn(-c2ccc3c(c2)OCCO3)n1O`?
KB-3-1 tox: inactive; MCF10A rerep: 2.0%; HT1080-NT tox: -8.7%; HT1080 IDH1KD tx: 1.0%; SW480 rerep: 16.4µM*; KB-V1 MDR tox: inactive

Results for O=C(NC1CCCC1)C(c1ccccn1)N(Cc1ccccc1F)C(=O)c1csnn1 (centres undefined) ?
KB-3-1 tox: inactive; MCF10A rerep: -1.2%; HT1080-NT tox: 2.3%; HT1080 IDH1KD tx: 14.5%; SW480 rerep: -4.6%; KB-V1 MDR tox: inactive

What do the screens show for `COc1ccc(CCN2C(=O)CC(NNC(=O)c3ccccc3Br)C2=O)cc1` (centres undefined)?
KB-3-1 tox: inactive; MCF10A rerep: -3.5%; HT1080-NT tox: 4.7%; HT1080 IDH1KD tx: 23.6%; SW480 rerep: 0.2%; KB-V1 MDR tox: inconclusive

How did CCOC(=O)c1c(NC(=O)CN2C(=O)NC3(CCCCC3)C2=O)sc(C)c1-c1ccc(C)cc1 do in these assays?
KB-3-1 tox: inconclusive; MCF10A rerep: inconclusive; HT1080-NT tox: -2.6%; HT1080 IDH1KD tx: -9.3%; KB-V1 MDR tox: 20.6µM*

What do the screens show for `CCN(CC)c1nc(C#N)cc(-c2ccc(OC)cc2)n1`?
KB-3-1 tox: 7.31µM*; MCF10A rerep: 14.6µM*; HT1080-NT tox: inconclusive; HT1080 IDH1KD tx: inconclusive; SW480 rerep: 11.6µM*; KB-V1 MDR tox: 5.8µM*

What do the screens show for `O=C(/C=C/c1ccccc1Cl)c1ccc(O)cc1`?
KB-3-1 tox: inactive; MCF10A rerep: inconclusive; HT1080-NT tox: -1.6%; HT1080 IDH1KD tx: inconclusive; SW480 rerep: inconclusive; KB-V1 MDR tox: inconclusive

What do the screens show for `O=C1CC(N(CCc2ccccc2)C(=S)Nc2ccccc2)C(=O)N1c1ccc(F)cc1` (centres undefined)?
KB-3-1 tox: inconclusive; MCF10A rerep: 18.4µM*; HT1080-NT tox: inconclusive; HT1080 IDH1KD tx: inconclusive; SW480 rerep: 22.0%; KB-V1 MDR tox: inactive

How did O=S1(=O)C=C(Sc2nc3cc(Cl)ccc3o2)c2ccccc21 do in these assays?
KB-3-1 tox: inconclusive; MCF10A rerep: inconclusive; HT1080-NT tox: 5.17µM*; HT1080 IDH1KD tx: 5.17µM*; SW480 rerep: inconclusive; KB-V1 MDR tox: inconclusive

How did CCC1(C)Cc2c(sc3nnn(Cc4ccccc4Cl)c(=O)c23)CO1 (centres undefined) do in these assays?
KB-3-1 tox: inactive; MCF10A rerep: 16.4µM*; HT1080-NT tox: 11.0%; HT1080 IDH1KD tx: -2.6%; SW480 rerep: 17.1%; KB-V1 MDR tox: 20.6µM*

What do the screens show for `CCOC(=O)N1CCN(c2ccc(S(=O)(=O)N(Cc3ccccc3)Cc3ccccc3)cn2)CC1`?
KB-3-1 tox: inactive; MCF10A rerep: -6.6%; HT1080-NT tox: -5.5%; HT1080 IDH1KD tx: -6.7%; SW480 rerep: 1.9%; KB-V1 MDR tox: 5.8µM*

How did CCc1cc(=O)oc2c3c(cc(OCC(=O)Nc4cccnc4)c12)OC(C)(C)CC3 do in these assays?
KB-3-1 tox: inactive; MCF10A rerep: inconclusive; HT1080-NT tox: -0.6%; HT1080 IDH1KD tx: -19.7%; SW480 rerep: 0.3%; KB-V1 MDR tox: 16.4µM*

Results for CS(=O)(=O)N(CC(=O)N1CCN(c2ccc(F)cc2)CC1)c1cccc(Cl)c1 ?
KB-3-1 tox: inactive; MCF10A rerep: 6.5%; HT1080-NT tox: -19.2%; HT1080 IDH1KD tx: -15.0%; SW480 rerep: -4.2%; KB-V1 MDR tox: 9.2µM*

Results for CCC(c1nnnn1C(C)(C)C)N1CCN(C(=O)c2ccco2)CC1 (centres undefined) ?
KB-3-1 tox: inactive; MCF10A rerep: -6.5%; HT1080-NT tox: 21.6%; HT1080 IDH1KD tx: 13.4%; SW480 rerep: -12.3%; KB-V1 MDR tox: inactive

How did C#CCOc1c(Br)cc(C2C(C(=O)OC)=C(C)NC3=C2C(=O)c2ccccc23)cc1OCC (centres undefined) do in these assays?
KB-3-1 tox: 4.61µM*; KB-V1 MDR tox: inconclusive

How did O=C(O)c1ccc(NC2=C(N3CCOCC3)C(=O)c3ccccc3C2=O)cc1 do in these assays?
KB-3-1 tox: inactive; MCF10A rerep: 4.4%; HT1080-NT tox: -1.8%; HT1080 IDH1KD tx: 5.0%; KB-V1 MDR tox: inactive

What do the screens show for `COc1ccc(CN2C(=O)c3cccnc3C2=O)cc1S(=O)(=O)NC1CCCCC1`?
KB-3-1 tox: inactive; MCF10A rerep: inconclusive; HT1080-NT tox: 4.0%; HT1080 IDH1KD tx: 2.2%; SW480 rerep: -2.6%; KB-V1 MDR tox: inactive

How did O=C(CSc1ncnc2ccccc12)NCc1ccco1 do in these assays?
KB-3-1 tox: inactive; MCF10A rerep: -4.7%; HT1080-NT tox: 19.7%; HT1080 IDH1KD tx: 23.2%; SW480 rerep: 0.0%; KB-V1 MDR tox: inactive

What do the screens show for `CC1=Nc2cc(C(=O)O)ccc2Sc2ccc(C)cc21`?
KB-3-1 tox: inactive; MCF10A rerep: -1.7%; HT1080-NT tox: -1.1%; HT1080 IDH1KD tx: 0.0%; SW480 rerep: 1.9%; KB-V1 MDR tox: inactive

What do the screens show for `O=C(NCCCN1CCOCC1)c1cccc(S(=O)(=O)N2CCc3ccccc3C2)c1`?
KB-3-1 tox: inactive; MCF10A rerep: inconclusive; HT1080-NT tox: 0.8%; HT1080 IDH1KD tx: -1.9%; SW480 rerep: 21.6%[1.84 µM]; KB-V1 MDR tox: inactive

How did Cc1cc2c(cc1C)CSC(c1ccccc1O)SC2 do in these assays?
KB-3-1 tox: inconclusive; MCF10A rerep: inconclusive; HT1080-NT tox: inconclusive; HT1080 IDH1KD tx: inconclusive; SW480 rerep: inconclusive; KB-V1 MDR tox: 18.4µM*

What do the screens show for `Cc1ccc2nc(-c3ccncc3)c(NC3CCCC3)n2c1`?
KB-3-1 tox: inactive; MCF10A rerep: inconclusive; HT1080-NT tox: -2.5%; HT1080 IDH1KD tx: -3.5%; SW480 rerep: inconclusive; KB-V1 MDR tox: inactive

Results for COc1ccc(-c2csc(C(C)(O)c3cccc(OC)c3)n2)cc1 (centres undefined) ?
KB-3-1 tox: inactive; HT1080-NT tox: -14.5%; HT1080 IDH1KD tx: inconclusive; KB-V1 MDR tox: inconclusive

How did CC(C)(C)[C@H]1COC(=O)[C@@H](Cc2ccc(F)cc2)C/C=C\C[C@@H](CC(=O)N[C@@H](CO)Cc2ccccc2)C(=O)N1 do in these assays?
KB-3-1 tox: inactive; MCF10A rerep: -9.3%; HT1080-NT tox: -8.4%; HT1080 IDH1KD tx: -3.4%; SW480 rerep: -0.1%; KB-V1 MDR tox: inactive

What do the screens show for `COc1ccc2c(c1)C1C=CCC1C(c1cc3c(cc1Br)OCO3)N2` (centres undefined)?
KB-3-1 tox: inconclusive; MCF10A rerep: 3.66µM*; HT1080-NT tox: 10µM*; HT1080 IDH1KD tx: 10µM*; SW480 rerep: 9.2µM*; KB-V1 MDR tox: inactive

What do the screens show for `O=S(=O)(/N=S1\CC=CCN1S(=O)(=O)c1ccccc1)c1ccccc1` (centres undefined)?
KB-3-1 tox: inactive; MCF10A rerep: 18.4µM*; HT1080-NT tox: inconclusive; HT1080 IDH1KD tx: inconclusive; SW480 rerep: inconclusive; KB-V1 MDR tox: inactive
